Shown is part of a subset that was picked to be rich in hits.
Cycloheximide cs: Cycloheximide Counterscreen for Small Molecule Inhibitors of Shiga Toxin. cell reporter, cycloheximide protein synthesis inhibition counterscreen. max response, %. actives 12% (n = 300,000); in the data active = max response mostly above about 13%, no sharp cut-off; inactive = mostly below about 14%; note: read at 38.3 µM for the half of the compounds with a filed dose
RE007 growth inh: qHTS Assay for Inhibitors of the HIV-1 protein Vpr; actives 0.21% (n = 360,000); AID 651644, 2012; Potency, µM (titrated, usually from 92.2 µM), hits mostly inhibitors; S. pombe RE007 Vpr strain, BacTiter-Glo ATP luminescence, 24 h; active = well fitted falling curve with a large enough effect; inconclusive = small, poorly fitted or top-dose-only effect; inactive = no such curve, though single readings can be large or run the other way; note: nearly all actives have a fitted effect of over 50% in size
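Fission yeast RE007 carrying one integrated HIV-1 vpr copy, seeded at OD 0.01 in PMG+AL medium with 23 nL pinned compound. Grown 24 h at 30 degrees; viability read by BacTiter-Glo luminescence after 5 min.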
TbPYK inhibitor: qHTS of Trypanosoma Brucei Inhibitors; AID 624173, 2012; TbPYK enzyme, Kinase-Glo Plus ATP luminescence, 45 min; Potency, µM (doses to about 76.8 µM), hits mostly inhibitors; actives 0.12% (n = 410,000); pyruvate kinase (Trypanosoma brucei), Q57TT1; note: nearly all actives have a fitted effect of over 50% in size
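In this concentration-response screen, enzyme-free wells defined baseline while DMSO plates tracked drift. Each reaction combined TbPYK, substrate, compound and 130 uM ADP for 45 min at room temperature. Kinase-Glo Plus luminescence gave the signal.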
FBPA Giardia inh: qHTS Assay for Inhibitors of Fructose-1,6-bisphosphate Aldolase from Giardia Lamblia; AID 2451, 2010; Potency, µM (top dose mostly 59.6 µM), hits mostly inhibitors; actives 0.71% (n = 290,000); A8B2U2; purified Giardia FBPA; note: nearly all actives have a fitted effect of over 55% in size
Target sequence (A8B2U2 whole entry, looked up): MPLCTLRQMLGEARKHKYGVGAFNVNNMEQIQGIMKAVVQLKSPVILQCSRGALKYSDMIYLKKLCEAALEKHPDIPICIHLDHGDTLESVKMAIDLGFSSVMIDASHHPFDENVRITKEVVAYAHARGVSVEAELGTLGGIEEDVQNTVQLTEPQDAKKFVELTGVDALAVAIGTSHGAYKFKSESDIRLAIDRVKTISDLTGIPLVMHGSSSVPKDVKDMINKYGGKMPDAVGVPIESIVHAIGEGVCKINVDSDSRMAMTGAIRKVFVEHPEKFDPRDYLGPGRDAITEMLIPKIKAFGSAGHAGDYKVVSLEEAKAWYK
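Giardia FBPA (40 nM reagent) was preincubated 10 min at RT with compound (up to 57.5 uM final), then substrate plus GAPDH/TPI/NAD/arsenate coupling system with diaphorase/resazurin was added; resorufin fluorescence (525/598 nm) was read after 20 min.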
LmPK inhibitor: qHTS Assay for Inhibitors of Leishmania Mexicana Pyruvate Kinase (LmPK) | Q27686 | purified LmPK, Kinase-Glo ATP luminescence, 1 h | Potency, µM (doses to about 57.5 µM), most hits filed as inhibitors | actives 0.37% (n = 290,000)
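Kinase-Glo luminescence read after 1 h RT reaction of 0.1 nM LmPK with 0.5 mM PEP and 0.1 mM ADP. Activity scaled between uninhibited and enzyme-free controls.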
Shiga inhibitor: A qHTS for Small Molecule Inhibitors of Shiga Toxin. Vero cells, Shiga toxin protein synthesis inhibition reporter. inhibition, % at 38.7 µM. actives 9.2% (n = 290,000). AID 2315, 2010; in the data active = inhibition mostly above about 28%, no sharp cut-off; inactive = mostly below about 43%
Numbers stand for hits; 0 = inactive; ? = inconclusive; - = not tested or not shown; [ ] = another dose, or the depositor's remark. Unless noted, calls come from the whole dose curve; as a rule, active = well fitted curve in the direction sought with a large enough effect; inconclusive = small, poorly fitted or top-dose-only effect, or another doubt; inactive = no such curve, though single readings can be large; an effect the other way counts as inactive or inconclusive.

SMILES	Cycloheximide cs	RE007 growth inh	TbPYK inhibitor	FBPA Giardia inh	LmPK inhibitor	Shiga inhibitor
O=C(Cn1cc(SCc2c(F)cccc2Cl)c2ccccc21)N1CCCCCC1	-	-	0	-	-	-
NNC(=O)c1cc(-c2ccccc2)sc1N	35.7	0	0	0	0	0
O=C(COc1ccccc1[N+](=O)[O-])N1CCCc2ccccc21	16.8	0	0	0	0	0
O=C(O)C(Cc1c[nH]c2ccccc12)N1Cc2ccccc2C1=O (stereo not drawn)	28	0	0	0	0	42
C/C(=N/NC(=O)c1ccc2c(c1)OCO2)c1ccc(NC(=O)C(F)(F)F)cc1	41	0	0	0	0	36
Cc1ccc(CNC(=O)Nc2ccc(Cl)cc2)cc1	17	0	0	-	0	0
OCC[n+]1c2ccccc2nc2ccc(N3CCOCC3)cc21	0	0	0	?	16µM	0
Cc1cc(CC(C)C)n(-c2nc3ccccc3c(=O)n2OCC(N)=O)n1	25.7	0	0	0	0	104.2
COc1ccc(NC(=O)N2CCCCC2)cc1	26	0	0	0	0	0
COc1ccc(COc2ccc3c(C)cc(=O)oc3c2)cc1	66.6	0	0	0	0	133.7
COc1ccc(S(=O)(=O)N2CCN(Cc3ccc4c(c3)OCO4)CC2)cc1OC	-	-	0	-	-	-
COc1ccc(NC(=O)Nc2cccnc2)c(OC)c1	0	0	0	0	0	0
OCc1nc2c(ccc3ccccc32)[nH]1	12	0	0	0	0	0
c1ccc2c(c1)ncc1cccn12	0	0	0	0	0	0
COc1ccccc1CCNC(=O)C(=O)NCC1OCCN1S(=O)(=O)c1ccccc1 (stereo not drawn)	0	0	0	0	0	0
Clc1ccc(Nc2nc(-c3ccncc3)cs2)cc1	-	0	0	-	-	-
COCCCNC(=O)c1cc2cc3cc(OC)ccc3nc2o1	19.7	0	0	0	0	0
O=C(CCNC(=O)c1ccco1)Nc1nc2ccccc2s1	-	0	0	-	-	-
Cc1cccc(-n2cnc3cc([N+](=O)[O-])ccc32)c1	12	0	0	0	0	0
Nc1cc(N)nc(SCC(=O)c2ccccc2)n1	40	0	0	0	0	0
CC(=O)c1cccc(Nc2ncnc3c2cnn3-c2cccc(Cl)c2)c1	-	-	0	-	-	-
Cc1ccccc1C1CC(=O)Oc2cc(C)c(Br)c(C)c21 (stereo not drawn)	0	-	-	0	-	0
CCc1ccc(CNC(=O)c2cnc(N3CCCCC3)c3ccccc23)cc1	-	-	0	-	-	-
COc1cccc(CNC(=O)CCn2c(=O)c3cccn3c3cccnc32)c1OC	-	-	0	-	-	-
Nc1c2c(nc3ccccc13)N(c1ccccc1)CC2	0	0	0	?	0	0
SMILES	Cycloheximide cs	RE007 growth inh	TbPYK inhibitor	FBPA Giardia inh	LmPK inhibitor	Shiga inhibitor
Cc1ccc(NC(=O)c2c3c(nc4ccccc24)CCC3)cc1	0	0	0	0	0	0
Cc1ccc2nc(-c3ccc(NC(=O)COc4ccccc4)cc3)sc2c1	-	-	0	-	-	-
C#CCSc1nnc(-c2ccc([N+](=O)[O-])cc2)o1	23	0	0	0	0	58
COc1cc(CN(C(=O)c2ccccc2[N+](=O)[O-])c2ccccn2)cc(OC)c1OC	-	-	0	-	-	-
COC(=O)c1ccc(CNC(=O)c2ccc3c(c2)OCCO3)cc1	18.6	0	0	0	0	0
COc1ccc(C)cc1S(=O)(=O)N(CC(=O)Nc1ccc2c(c1)OCCO2)Cc1ccccc1	9.8	0	0	0	0	0
Cc1nc2sc(-c3ccccc3)cc2c(=O)n1/N=C/N(C)C	37.3	0	0	0	0	72.1
CC(=O)N1CCC2(CC1)OC(=O)C(C)=C2C(=O)Nc1ccccc1C(F)(F)F	-	-	0[15.4 µM]	-	-	-
O=C(Nc1ccccc1)C1=C[C@@H](C2CC2)C[C@@H](OCCCCO)O1	55.4	0	0	0	0	57.9
O=C(O)CC[C@H](NC(=O)c1ccccc1C(=O)O)C(=O)O	-	-	-	0	-	-
O=C(CCSc1ccccc1)Nc1nc2c(s1)CCCC2	31	0	0	0	0	162
N/C(=N\OC(=O)CCCCCN1C(=O)c2ccccc2C1=O)c1ccccc1	37	0	0	0	0	71
CC(=O)N1CCN(c2ccc(NC(=O)c3cc4ccccc4o3)cc2)CC1	0	0	0	0	0	0
N#CC1=C(N)Oc2cc3ccccc3cc2C1c1cccs1 (stereo not drawn)	0	0	0	0	0	0
C/C(=N\NC(=O)c1cccc(F)c1)c1ccc(Br)s1	39	0	0	0	0	0
Cc1ccc2cc(CNC(C)(C)C)c(=O)[nH]c2c1	18	0	0	0	0	0
COc1ccc2[nH]cc(CCNC(=O)Nc3cccc(F)c3)c2c1	-	-	0	-	-	-
CCOc1ccc2nc(N(CCN(CC)CC)C(=O)c3ccc([N+](=O)[O-])cc3)sc2c1	0	0	0	0	0[11.5 µM]	0
CCCCCSc1cc(OC)c(CCN(C)C)cc1OC	19.5	0	0	0	0	0
CCOC(=O)/C(C#N)=C/c1cc(C)n(-c2ccccc2)c1C	50	0	0	0	0	111
CCOC(=O)c1cnn(-c2ccc(OC)cc2)c1C1CCN(C(=O)OC(C)(C)C)CC1	-	-	0	-	-	-
O=C(NCc1ccccc1Cl)c1ccc2nc(Cc3ccccc3)oc2c1	-	-	0	-	-	-
O=C(O)Cn1cc(C(=O)c2cccs2)c2ccccc21	0	0	0	0	0	0
CC(C)(C)Nc1oc(-c2ccccc2)nc1-c1cccc2ccccc12	-	-	-	0	-	-
CSc1n[nH]c(NCc2ccccc2)n1	0	0	0	0	0	29
COc1ccc(/C(C)=N/Nc2nc3ccccc3nc2C)cc1OC	33.6	0	0	0	0	57.4

Source: PubChem
